Reference: PubChem BioAssay (NCI)
About 83,000 compounds went through this panel and 20% of them were active in at least one assay; those are over-represented in the sample as a whole.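 Percent growth is the endpoint: 0 to 100 indicates growth inhibition (40 means 60% inhibition), 0 means no net growth, and negative values indicate cell death.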 Unmarked numbers belong to inactive results. Calls of active or inactive are those of the source. How the source made its calls: active means growth percent below 10; inactive means the rest.

Columns and labels:
Assay in all cases: NCI-60 one-dose screen, 48 h (100 = growth as untreated, 0 = no growth, -100 = all killed)
Settings in all cases: 10 µM unless noted
[1] = system: T-47D breast
[2] = system: BT-549 breast
[3] = system: MDA-MB-435 melanoma
[4] = system: SW-620 colon
[5] = system: MCF7 breast
[6] = system: HCT-116 colon
[7] = system: HCC-2998 colon
[8] = system: KM12 colon

Row | Compound | growth [1] | growth [2] | growth [3] | growth [4] | growth [5] | growth [6] | growth [7] | growth [8]
1 | COc1ccc(/C=C/c2nc(N3CCOCC3)c3nc(Cl)c(Cl)cc3n2)cc1OC | 88.2% | 99.9% | 99.8% | 109% | 111% | 89.3% | 103% | 93.9%
2 | CC(Br)C(OC(=O)c1ccccc1Cl)c1cc2c(cc1Br)OCO2 (centres undefined) | 74.9% | 109% | 75.3% | 84.6% | 95.2% | 66.6% | 90.7% | 89%
3 | COc1cc2c3c(c(=O)oc2cc1OS(=O)(=O)c1ccc(C(F)(F)F)cc1)CCCCC3 | 80.9% | 75.4% | 91.6% | 102% | 89.6% | 66.6% | 97.6% | 92.1%
4 | O=C(CN1CCN(c2cc3c(cc2F)c(=O)c(C(=O)O)cn3C2CC2)CC1)Nc1ccc(C(=O)/C=C/c2ccc(Cl)cc2)cc1 | 106% | 91.1% | 101% | 111% | 91.7% | 41.3% | 103% | 120%
5 | COc1ccc(/C(=N/O)c2cc(F)c(F)c(OC)c2F)cc1O | 28.4% | 33.5% | -35.7% (active) | 15.2% | 18.7% | 15.6% | 42.7% | 29.3%
6 | COC(=O)c1cc(-c2cccs2)c(C#N)c(N)c1C#N | 69.1% | 107% | 104% | 102% | 67.7% | 95.5% | 106% | 108%
7 | Nc1ccc(S(=O)(=O)c2ccc(Cl)cc2)cc1 | 104% | 97.2% | 121% | 94.1% | 99.3% | 97.2% | 102% | 93.4%
8 | CN(C)CCCNC(=O)C(c1ccccc1)c1ccccc1 | 87.9% | 106% | 108% | 100% | 96.3% | 94.3% | 99.1% | 111%
9 | CCSc1nnc(Nc2ccc(C(C)C)cc2)s1 | 78.7% | 103% | 86.7% | 84.1% | 95.2% | 72.3% | 92.7% | 83.9%
10 | CCCCCCCCCCCCNC(=S)N/N=C/c1ccc(Cl)c(Cl)c1 | 94.9% | 120% | 98.8% | 110% | 102% | 102% | 106% | 102%
11 | Nc1c(C(=O)c2ccc(F)cc2)sc2nc3c(cc12)CCCC3 | 79.9% | 90.7% | 22.5% | 81% | 80.4% | 72.2% | 76.7% | 66.2%
12 | CC(=O)Nc1nc(C(=O)N2N=C(C)/C(=C/c3ccccc3)C2=O)cs1 | 98.6% | 107% | 106% | 107% | 95.9% | 98.3% | 104% | 102%
13 | NC(=O)NC(=O)/C=C/C(=O)OCCCl | 69% | 106% | 101% | 102% | 92.2% | 104% | 99.8% | 110%
14 | O=C1NCC(c2cc3ccccc3[nH]c2=O)Nc2ccccc21 (centres undefined) | 91% | 96.3% | 107% | 102% | 103% | 92.6% | 104% | 103%
15 | COc1cc(NC(=O)CSc2nc3ccc(C)cc3c(=O)n2-c2ccccc2)cc(OC)c1OC | 81.7% | 79.8% | 47.5% | 87.6% | 91.1% | 87% | 97.5% | 75.1%
16 | COc1ccc(-n2cnc3c(sc4ncc(Cl)cc43)c2=O)cc1 | 86.1% | 94.9% | 77.4% | 98.3% | 101% | 54.5% | 116% | 55.1%

Row | Compound | growth [1] | growth [2] | growth [3] | growth [4] | growth [5] | growth [6] | growth [7] | growth [8]
17 | COc1ccc2c(c1)NC(=O)CN2c1nc(NC2CC2)nc2ccccc12 | 13.2% | -17% (active) | -36% (active) | 23.6% | 9.56% (active) | 0.461% (active) | 6.95% (active) | 3.45% (active)
18 | O=C1Nc2ccc(Br)cc2C1=N/C=c1\[nH]c(=O)/c(=C/c2ccc(Cl)cc2)s1 | 80% | 99.8% | 104% | 104% | 86.6% | 87.9% | 118% | 107%
19 | CCC1CCc2nc3sc(C(=O)Nc4cccc(C)c4)c(N)c3cc2C1 (centres undefined) | 96.9% | 86.1% | -15.9% (active) | 53.2% | 18.7% | 83.8% | 100% | 48.5%
20 | c1cc(-c2ccc3c(c2)OCO3)n2nccc2n1 | 88.2% | 101% | 98.2% | 105% | 89.9% | 102% | 86.9% | 
21 | CC1=NN2C(=NC3=C(CCC/C3=C\c3ccc(Cl)cc3)C2c2ccc(Cl)cc2)S1 (centres undefined) | 89.1% | 97.9% | 45.8% | 97.3% | 24.2% | -37.2% (active) | 80.6% | 77.2%
22 | CN(C)C/C=C/C(=O)Nc1cc2c(Nc3ccc(F)c(Cl)c3F)ncnc2cc1OCCOC(F)F | -1.23% (active) | 5.73% (active) | 5.61% (active) | 3.09% (active) | 20% | 2.2% (active) | 41.1% | 44.6%
23 | CC(CCc1ccccc1)NC(=O)c1n[nH]c(=O)c2ccccc12 (centres undefined) | 95.8% | 98.9% | 108% | 100% | 90.7% | 97% | 156% | 109%
24 | COc1ccc(-n2c(C)cc(-c3ccccc3)c2C)cc1 | 27.5% | 47% | 12.1% | 41.2% | 28% | 21% | 35.1% | 37.7%
25 | CCCCCCC[C@@H](O)CC(=O)N[C@H](CCCCN)C(=O)N[C@H](Cc1c[nH]c2ccccc12)C(=O)NC(CCCCN)C(=O)N[C@H](CC(C)C)C(=O)N[C@H](Cc1ccccc1)C(=O)N[C@H](CCCCN)C(=O)N[C@H](CCCCN)C(=O)N[C@H](CC(C)C)C(=O)N1CCCC1C(=O)N[C@H](CCCCN)C(=O)N[C@H](Cc1ccccc1)C(=O)N[C@H](CC(C)C)C(=O)N[C@H](Cc1c[nH]cn1)C(=O)N[C@H](CC(C)C)C(=O)N[C@H](C)C(=O)N[C@H](CCCCN)C(=O)N[C@H](CCCCN)C(=O)N[C@H](Cc1ccccc1)C(=O)O (some centres undefined) | -39.9% (active) | -43% (active) | -38.7% (active) | -52.2% (active) | -23.8% (active) | -35.7% (active) | -49.2% (active) | -63% (active)
26 | CC(=O)c1cc(C(=O)c2ccc3c(c2)Sc2ccccc2N3)c2cc(C)ccn12 | 61.7% | -13.9% (active) | -19.7% (active) | 22.4% | 10.8% | -23.6% (active) | 23.2% | 5.18% (active)
27 | CN(C)c1ncc(-c2ccc(C(F)(F)F)cc2)c(NC2CCCCCC2)n1 | 35.1% | 90.3% | 65.4% | 58.1% | 41.2% | 44.1% | 72.2% | 54.4%
28 | C=CCc1cc(Cl)cc2c(OC(C)=O)c(C(C)=O)c(-c3ccccc3)nc12 | 90.8% | 116% | 108% | 107% | 82.1% | 105% | 118% | 99.5%
29 | COc1cccc(/C=C2\SC(N3CCN(c4ccccn4)CC3)=NC2=O)c1 | 95% | 112% | 108% | 97.9% | 94.8% | 103% | 99.4% | 97.4%
30 | COc1cc(Cn2c(-c3nonc3N)nc3ccccc32)ccc1C | 37.2% | 66.9% | -30.6% (active) | 31.2% | 20.7% | 20.3% | 23.5% | 
31 | COc1ccc(C2NC3=C(CCCC3)C(C#N)(C#N)C2(C#N)C#N)cc1 (centres undefined) | 49.2% | 92.9% | 103% | 48.2% | 49.9% | 78.7% | 102% | 103%
32 | COc1cc2c(cc1OC)C1(C)N(CC2)C(=O)OC1(C)C (centres undefined) | 98.4% | 115% | 113% | 103% | 91.3% | 104% | 102% | 112%
